SENP7 inh: blocks the human protease SENP7. Q9BQF6. recombinant SENP7, Z-RLRGG-aminoluciferin luminescence, 40 min. inhibition, % at 5 µM. 1.5% of 330,000 active. AID 434973;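 active means inhibition above about 50% at the single test dose, limit read from the data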;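 further: plate controls were DMSO with enzyme for no effect and no enzyme buffer wells for full effect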
Target sequence (Q9BQF6 706-1050 limits assumed): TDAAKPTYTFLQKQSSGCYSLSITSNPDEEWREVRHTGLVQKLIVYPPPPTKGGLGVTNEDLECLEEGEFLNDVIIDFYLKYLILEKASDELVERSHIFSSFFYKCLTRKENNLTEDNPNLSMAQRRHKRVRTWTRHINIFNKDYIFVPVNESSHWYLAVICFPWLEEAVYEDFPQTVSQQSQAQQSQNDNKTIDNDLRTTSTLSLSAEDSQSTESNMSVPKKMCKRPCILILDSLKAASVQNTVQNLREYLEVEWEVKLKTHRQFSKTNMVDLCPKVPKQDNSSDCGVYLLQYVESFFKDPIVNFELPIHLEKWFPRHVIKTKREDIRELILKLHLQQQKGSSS
SENP6 inh: blocks the human protease SENP6; Q9GZR1; Recombinant SENP6 catalytic domain, aminoluciferin luminescence; inhibition, % at 10 µM; 1.8% of 330,000 active; AID 2599;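 active means inhibition above about 50% at the single tested dose, limit read from the data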;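 further: plate controls were DMSO wells with enzyme for no effect and DMSO wells lacking enzyme for full effect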
SENP8 block-1: SENP8 protease inhibition; AID 2540; Q96LD8; inhibition, % at 10 µM; purified SENP8, Z-RLRGG-aminoluciferin cleavage, luminescence; 1.2% of 330,000 active; in the data active means inhibition above about 50%
Target sequence (Q96LD8 whole entry, looked up): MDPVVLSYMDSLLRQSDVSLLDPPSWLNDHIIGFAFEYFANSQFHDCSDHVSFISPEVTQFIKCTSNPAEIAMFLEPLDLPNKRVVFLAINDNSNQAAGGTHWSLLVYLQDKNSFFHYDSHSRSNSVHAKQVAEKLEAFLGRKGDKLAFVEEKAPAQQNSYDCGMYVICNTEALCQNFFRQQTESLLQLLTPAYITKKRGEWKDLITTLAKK
SENP8 block-2: inhibitors of human SENP8 protease; recombinant SENP8, Nedd8 substrate fluorescence; inhibition, % at 20 µM; 0.64% of 360,000 active; in the data active means inhibition mostly above about 40%, no sharp cut-off; inactive means mostly below about 27%
HSP90 inh: inhibitors of HSP90 luciferase refolding in rabbit reticulocyte lysate; luciferase refolding luminescence, 3 h; inhibition, % at 5.6 µM; 0.91% of 290,000 active;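 active means inhibition above the screen-wide mean plus 3 SD, computed separately per campaign, cut at about 16% in these data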;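 further: 0% = DMSO wells and 100% = 60 µM geldanamycin wells; inhibitors lower the luminescence because luciferase stays unfolded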
SENP8 confirm: human SENP8 inhibition, confirmed | Recombinant SENP8, Z-RLRGG-aminoluciferin luminescence, 60 min | inhibition, % at 12.5 µM | 40% of 6,200 active | shares compounds with SENP7 inh | AID 488912;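 active means mean inhibition across replicates above about 50%, limit read from the data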
SENP6 confirm: confirmation of human SENP6 protease inhibitors; inhibition, % at 12.5 µM; shares compounds with SENP7 inh; 58% of 6,200 active; recombinant SENP6, Z-RLRGG-aminoluciferin luminescence
SENP7 confirm: confirmation of human SENP7 protease inhibitors; shares compounds with SENP7 inh; inhibition, % at 12.5 µM; 69% of 6,200 active; recombinant SENP7, Z-RLRGG-aminoluciferin luminescence, 40 min
Casp3 select: selectivity test for SENP inhibitors: human caspase-3 inhibition | 60% of 6,200 active | shares compounds with SENP7 inh | inhibition, % at 12.5 µM | purified caspase-3, Z-DEVD-aminoluciferin luminescence, 60 min | AID 488918;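 active means mean inhibition above about 50%, limit read from the data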;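 further: plate controls were enzyme with DMSO for no effect and wells without caspase-3 for full effect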
Luc interf: interferes with luciferase luminescence in SENP counter-screen; 39% of 6,200 active; inhibition, % at 12.5 µM; shares compounds with SENP7 inh; Pre-incubated SENP8/Z-RLRGG-aminoluciferin, luciferase luminescence interference;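 active means mean inhibition above about 50% when retested at one dose, limit read from the data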;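 further: plate controls were DMSO wells with completed reaction for no effect and substrate without enzyme for full effect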
* marks the source's active call; other numbers are inactive results; . = no result shown. Shown are actives, neighbours in structure and some others; about 2.8% of the full set was active somewhere.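 How the source made its calls, unless noted: active means mean inhibition above about 50% in the one-dose retest (limit read from the data); inactive means the rest.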

SMILES	SENP7 inh	SENP6 inh	SENP8 block-1	SENP8 block-2	HSP90 inh	SENP8 confirm	SENP6 confirm	SENP7 confirm	Casp3 select	Luc interf
NC(=O)c1cc2ccccc2o/c1=N/NC(=O)c1ccccc1	6	-9	-3	2	4	.	.	.	.	.
O=C(Nc1ccc(S(=O)(=O)NCCc2ccccc2)cc1)c1ccncc1	-4	-4	-10	5	-3	.	.	.	.	.
c1ccc(SCc2cn(C[C@H]3CC[C@@H]([C@@H]4CC[C@H](Cn5cc(CSc6ccccc6)nn5)O4)O3)nn2)cc1	5	-15	-6	10	-6	.	.	.	.	.
O=C(/C=C/c1ccccc1)Nc1cccc(C(=O)O)c1	100*	99*	97*	2	89*	-25	99*	103*	95*	98*
CN(C)c1ccc(/C=C/C(=O)c2ccccc2O)cc1	89*	92*	86*	14	6	18	27	14	8	-2
COc1ccc(/C=C2\SC(=S)N(CCC(=O)Nc3ccc(C(=O)O)cc3)C2=O)cc1	-5	13	31	18	-4	.	.	.	.	.
Cc1cc2nc(-c3ccccc3O)[nH]c2cc1C	.	.	.	-495	.	.	.	.	.	.
O=C1/C(=C/c2ccco2)CCC1C1CCCC1 (stereo not given)	73*	92*	77*	31	-1	-2	77*	95*	57*	16
Cc1cccc(NC(=S)NNC(=O)c2csc(C(C)C)c2)c1	87*	77*	50	20	0	9	11	12	8	18
O=C(COc1ncnc2ccccc12)NCCc1ccccc1	-9	-14	-10	23	5	.	.	.	.	.
CCOCC(=O)Nc1nc2ccc(OCC)cc2s1	63*	71*	37	8	0	56*	51*	81*	79*	62*
O=[N+]([O-])c1ccc(O)c(C=Nc2cccc3ccccc23)c1	19	58*	61*	-422	8	9	12	0	1	0
COc1ccc(-c2nc(-c3ccccn3)no2)cc1	100*	98*	97*	10	94*	9	101*	104*	100*	98*
Cc1cccc(NC(=O)CN2C(=O)S/C(=C\c3ccc(O)c([N+](=O)[O-])c3)C2=O)c1	-3	51*	27	26	-2	13	4	17	24	15
O=S(=O)(O)c1ccc(N=NNc2ccc(Br)cc2)cc1	90*	89*	90*	30	-2	91*	91*	99*	85*	93*
COc1ccc(-c2noc(Cc3cccs3)n2)cc1	13	50*	30	19	5	38	39	69*	28	28
COc1ccc2ccccc2c1/C=N/Nc1cccc(C(=O)O)c1	6	0	8	-64	12	.	.	.	.	.
CC(C)N=Cc1c(O)[nH]c2ccccc12	0	-8	-4	16	4	.	.	.	.	.
O=C(NC(=S)Nc1ccc(NC(=O)c2ccccc2)cc1)c1ccc(F)cc1	2	-8	-6	14	-2	.	.	.	.	.
Cc1ccc(S(=O)(=O)CCN2CCN(c3ccccn3)CC2)cc1	1	-6	3	5	-2	.	.	.	.	.
COc1ccccc1C(=O)Nc1nnc(SCC(=O)Nc2ccc3c(c2)oc2ccccc23)s1	74*	34	22	-95	1	19	-7	12	14	-1
Cc1ccsc1/C=C1/C(=O)NN(c2ccccc2)C1=O	27	-2	11	28	-2	.	.	.	.	.
Clc1ccc(-c2nc(-c3ccccn3)no2)cc1Cl	98*	92*	96*	11	-4	91*	94*	98*	93*	76*
COc1ccc(NC(=O)c2ccccc2F)cc1Cl	79*	81*	76*	18	3	83*	84*	92*	88*	21
COc1ccc(NC(=O)C2=Cc3ccccc3OC2)cc1	73*	68*	61*	10	14	59*	60*	87*	66*	1
SMILES	SENP7 inh	SENP6 inh	SENP8 block-1	SENP8 block-2	HSP90 inh	SENP8 confirm	SENP6 confirm	SENP7 confirm	Casp3 select	Luc interf
Cc1ccc(O)c(N/C=C/C(=O)c2ccc(F)cc2)c1	68*	82*	80*	-40	6	61*	80*	95*	67*	22
COc1cccc(/C=C/C(=O)Nc2ccc3c(c2)OCCO3)c1OC	76*	33	62*	6	21*	79*	77*	91*	71*	79*
[O-][n+]1c(/C=C/c2ccccc2)ccc2ccccc21	68*	77*	11	-36	-2	92*	92*	100*	91*	89*
Cc1ccnc(NS(=O)(=O)c2ccc(NC(=O)C(C)(C)C)cc2)n1	-2	89*	4	6	-6	12	11	-3	1	3
CSc1nsc(/C=C/Nc2ccc(C(=O)O)cc2)c1C#N	3	58*	18	-134	5	19	68*	89*	57*	28
CC(C)NC(=O)c1ccc2c3n(nc2c1)-c1ccc(Cl)cc1CO3	-1	24	54*	-46	.	-2	26	62*	44	11
O=C(Nc1cccnc1)c1cc(-c2cccs2)on1	84*	74*	51*	-8	0	16	34	80*	79*	-1
N#C/C(=C/c1ccc(-c2cc(C(=O)O)cc(C(=O)O)c2)o1)c1nc2ccccc2s1	3	-19	3	.	2	.	.	.	.	.
O=C(Nc1ccccn1)c1ccc(Cl)s1	66*	60*	26	6	-4	30	38	78*	74*	56*
CCOc1cc(OCC)cc(C(=O)N2CCC[C@H]2C(=O)N2CCC[C@H]2C(=O)N[C@@H](C)c2ccccc2)c1	.	.	.	1	.	.	.	.	.	.
CCCCN(C)C(=O)c1cc2cc3ccc(OC)cc3nc2o1	76*	80*	65*	-287	-1	72*	71*	92*	85*	24
CCc1nnc(NC(=O)c2cc(-c3ccccc3)nn2-c2ccccc2)s1	99*	-19	0	3	2	-20	-12	-15	1	-7
Cc1ccccc1C(=O)O/N=C(\N)Cc1cccs1	61*	51*	35	6	2	52*	49	81*	76*	55*
O=C(Nc1ccc(OC(F)F)c(Cl)c1)c1cccc(OC(F)F)c1	27	62*	15	18	4	52*	48	76*	12	65*
